According to PubChem BioAssay (EPA / NIEHS):
Inconclusive results are not listed. The source made the active and inactive calls. How the source made its calls, unless noted: active means hit-call score of the fitted dose curve at least 0.9, where 1 is the maximum; inactive means score below 0.9.

assay: CEETOX_H295R_11DCORT: CeeTox H295R High-throughput Steroidogenesis Assay for 11-Deoxycortisol (11DCORT) (AID 2283432); details: actives raise or lower the signal
Summary of the method: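 H295R cells; 10 uM forskolin prestim 48 h; compound in 0.1% DMSO 48 h; media extracted with MTBE; 11-deoxycortisol by LC-MS/MS, 7-point standard curve; gain/loss vs DMSO baseline; viability by MTT in same wells.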

| Compound | outcome |
| --- | --- |
| Nc1ccc(Oc2cccc(Oc3ccc(N)cc3)c2)cc1 | inactive |
| Cc1cccc(N(C)C)c1 | inactive |
| CCCCCCS | inactive |

assay: CEETOX_H295R_OHPREG: CeeTox H295R High-throughput Steroidogenesis Assay for OH-Pregnenolone (OHPREG) (AID 2283434); details: actives raise or lower the signal
Summary of the method: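 Readout: HPLC-MS/MS of 17alpha-hydroxypregnenolone in medium after 48 h chemical exposure of H295R cells pretreated with forskolin. Values fitted bidirectionally relative to DMSO; chemicals reducing viability to 20–70% were retested after 10-fold dilution.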

| Compound | outcome |
| --- | --- |
| Nc1ccc(Oc2cccc(Oc3ccc(N)cc3)c2)cc1 | inactive |
| Cc1cccc(N(C)C)c1 | inactive |
| CCCCCCS | inactive |

assay: CEETOX_H295R_OHPROG: CeeTox H295R High-throughput Steroidogenesis Assay for OH-Progesterone (OHPROG) (AID 2283435); details: actives raise or lower the signal;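 on AC50: 17alpha-hydroxyprogesterone secreted into medium measured by HPLC-MS/MS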
Summary of the method: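 HPLC-MS/MS quantification of 17alpha-hydroxyprogesterone secreted by H295R cells after 48 h chemical exposure, following 48 h 10 uM forskolin prestimulation. Gain or loss of signal fitted relative to DMSO. Viability checked by MTT in the same wells.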

| Compound | AC50 | outcome |
| --- | --- | --- |
| Nc1ccc(Oc2cccc(Oc3ccc(N)cc3)c2)cc1 | 2.87 µM (active) | – |
| Cc1cccc(N(C)C)c1 | – | inactive |
| CCCCCCS | – | inactive |

assay: CEETOX_H295R_CORTIC: CeeTox H295R High-throughput Steroidogenesis Assay for Corticosterone (CORTIC) (AID 2283437); details: actives raise or lower the signal;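 further: corticosterone secreted into medium quantified by mass spectrometry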
Summary of the method: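 Steps: seed H295R, adhere overnight; 10 uM forskolin 48 h; replace with chemical (0.1% DMSO) 48 h; extract medium with MTBE; quantify corticosterone by HPLC-MS/MS; score bidirectionally vs DMSO.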

| Compound | AC50 | outcome |
| --- | --- | --- |
| Nc1ccc(Oc2cccc(Oc3ccc(N)cc3)c2)cc1 | 2.84 µM (active) | – |
| Cc1cccc(N(C)C)c1 | – | inactive |
| CCCCCCS | – | inactive |

assay: CEETOX_H295R_CORTISOL: CeeTox H295R High-throughput Steroidogenesis Assay for Cortisol (AID 2283438); details: actives raise or lower the signal;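 further: cortisol secreted into medium quantified by LC-MS/MS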
Summary of the method: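 Read-out: cortisol in culture medium by reverse-phase C18 HPLC with ESI-positive tandem MS, after MTBE liquid-liquid extraction. Cells: human adrenal H295R, forskolin-primed (10 uM, 48 h) before 48 h chemical exposure in 0.1% DMSO.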

| Compound | AC50 | outcome |
| --- | --- | --- |
| Nc1ccc(Oc2cccc(Oc3ccc(N)cc3)c2)cc1 | 3.6 µM (active) | – |
| Cc1cccc(N(C)C)c1 | – | inactive |
| CCCCCCS | – | inactive |

assay: CEETOX_H295R_DOC: CeeTox H295R High-throughput Steroidogenesis Assay for DOC (AID 2283439); details: actives raise or lower the signal
Summary of the method: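 Human adrenocortical H295R cells, passages up to 10, received 10 uM forskolin for 48 h before chemical addition. After another 48 h exposure in 0.1% DMSO, secreted DOC was measured by LC-MS/MS, with gain or loss fitted against DMSO controls.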

| Compound | outcome |
| --- | --- |
| Nc1ccc(Oc2cccc(Oc3ccc(N)cc3)c2)cc1 | inactive |
| Cc1cccc(N(C)C)c1 | inactive |
| CCCCCCS | inactive |

assay: CEETOX_H295R_ESTRADIOL: CeeTox H295R High-throughput Steroidogenesis Assay for Estradiol (AID 2283440); details: actives raise or lower the signal;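 further: estradiol secreted into medium quantified by LC-MS/MS after dansyl derivatisation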
Summary of the method: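 H295R cells pre-stimulated 48 h with 10 uM forskolin, then exposed 48 h to chemical in 0.1% DMSO. Medium estradiol quantified by MTBE extraction, dansyl derivatisation and HPLC-MS/MS; bidirectional fit versus DMSO; MTT viability required >/=70%.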

| Compound | outcome |
| --- | --- |
| Nc1ccc(Oc2cccc(Oc3ccc(N)cc3)c2)cc1 | inactive |
| Cc1cccc(N(C)C)c1 | inactive |
| CCCCCCS | inactive |

assay: CEETOX_H295R_ESTRONE: CeeTox H295R High-throughput Steroidogenesis Assay for Estrone (AID 2283441); details: actives raise or lower the signal;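 further: estrone secreted into medium measured by LC-MS/MS after dansyl derivatization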
Summary of the method: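 Forskolin-stimulated H295R cells are treated 48 h with chemical, and estrone in the medium is measured by LC-MS/MS. Activity is fitted in both directions relative to DMSO controls, with chemicals diluted until MTT viability reaches at least 70%.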

| Compound | outcome |
| --- | --- |
| Nc1ccc(Oc2cccc(Oc3ccc(N)cc3)c2)cc1 | inactive |
| Cc1cccc(N(C)C)c1 | inactive |
| CCCCCCS | inactive |

assay: CEETOX_H295R_PROG: CeeTox H295R High-throughput Steroidogenesis Assay for Progesterone (PROG) (AID 2283442); details: actives raise or lower the signal
Summary of the method: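 H295R adrenal cells prestimulated 48 h with 10 uM forskolin, then exposed 48 h to test chemical in 0.1% DMSO. Progesterone in medium quantified by HPLC-MS/MS after MTBE extraction; viability checked by MTT in same wells.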

| Compound | AC50 | outcome |
| --- | --- | --- |
| Nc1ccc(Oc2cccc(Oc3ccc(N)cc3)c2)cc1 | 3.9 µM (active) | – |
| Cc1cccc(N(C)C)c1 | – | inactive |
| CCCCCCS | – | inactive |

assay: ATG_XTT_Cytotoxicity: Cytotoxicity Assessment in the Attagene TRANS-FACTORIAL HepG2 Assay (AID 2283584; active means hit-call score of the fitted dose curve at least 0.9, where 1 is the maximum); details: not given
Summary of the method: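 HepG2 cells transiently transfected with GAL4-UAS multiple reporter units, dosed 24 h; cytotoxicity read by XTT as loss of signal versus DMSO baseline.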

| Compound | outcome |
| --- | --- |
| CC(C)(C)c1ccc(OC2CCCCC2O)cc1 (stereo not given) | inactive |
| CCCCCCCCCCCCCCCC[N+](C)(C)Cc1ccccc1 | inactive |
| Nc1ccc(Oc2cccc(Oc3ccc(N)cc3)c2)cc1 | inactive |
| CS(C)(=O)=O | inactive |
| CCCCCC=O | inactive |
| CCCCOCCOCCOC(=O)CCCCC(=O)OCCOCCOCCCC | inactive |
| O[Si](c1ccccc1)(c1ccccc1)c1ccccc1 | inactive |
| CO[Si](OC)(c1ccccc1)c1ccccc1 | inactive |
| O=C(C=Cc1ccccc1)OCC=Cc1ccccc1 | inactive |
| CC(C)c1ccccc1N | inactive |
| CCc1c(Br)c(Br)c(Br)c(Br)c1Br | inactive |
| CCCCCCCOC(=O)c1ccccc1C(=O)OCCCCCCC | inactive |
| CC(C)=CCCC(C)CCOC(=O)C(C)C (stereo not given) | inactive |
| Cc1cccc(N(C)C)c1 | inactive |
| CCCCNc1ccccc1 | inactive |
| C=CC/C=C/C/C=C/C/C=C/C | inactive |
| Nc1ccc([N+](=O)[O-])cc1O | inactive |
| CCCCCCS | inactive |
| CC/C=C\CCOC(=O)c1ccccc1 | inactive |
| CCN(CC)c1ccc2c(C)cc(=O)oc2c1 | inactive |
| c1ccc(-c2ccccc2-c2ccccc2)cc1 | inactive |
| Nc1cc(Cl)c(N)c(Cl)c1 | inactive |
| COC(OC(C)=O)c1ccccc1 (stereo not given) | inactive |
